BLM inh = inhibitors of human Bloom syndrome helicase BLM; P54132; recombinant BLM DNA unwinding, fluorescence dequenching; Potency, µM (series often up to 56.1 µM), without a hit: top-dose activity change, negative = inhibition, usual class: inhibitors; actives 0.2% (n = 350,000); AID 2528;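 further: plate controls were vehicle for no effect and no enzyme for full effect; nearly all actives have a fitted effect of over 35% in size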
FEN1 inhibitor = inhibitors of human flap endonuclease 1; Recombinant FEN1 flap cleavage, fluorescence, 15 min; actives 0.35% (n = 390,000); Potency, µM (highest dose often 114 µM), without a hit: top-dose activity change, negative = inhibition, usual class: inhibitors; further: nearly all actives have a fitted effect of over 65% in size
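Enzyme 10 nM, 15 min RT preincubation with compound; start with substrate 50 nM final; reads at 0 and 15 min; qHTS titration, four-parameter Hill fit.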
APE1 inh = blocks human APE1 abasic DNA cleavage. P27695. recombinant APE1, TAMRA/BHQ-2 abasic DNA cleavage fluorescence. Potency, µM (series often up to 65.8 µM), for inactives: top-dose activity change, negative = inhibition, usual class: inhibitors. actives 0.35% (n = 350,000). AID 2517;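 further: plate controls were vehicle for no effect and reference inhibitor for full effect; nearly all actives have a fitted effect of over 55% in size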
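APE1 at 0.75 nM preincubated 15 min at room temperature with compound. Reaction then started with 50 nM double-stranded THF-abasic substrate labelled with TAMRA/BHQ-2, and 525/598 nm fluorescence read kinetically. Activity taken as third-minus-first read difference, normalized to DMSO and NSC13755 controls.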
RECQ1 inh = blocks DNA unwinding by human RECQ1; P46063; RECQ1 DNA unwinding, red fluorescence kinetic read; Potency, µM (doses to about 57.3 µM), for the others: at the top dose activity, negative = inhibition, usual class: inhibitors; actives 0.54% (n = 240,000); AID 2549;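 further: plate controls were vehicle for no effect and no enzyme for full effect; nearly all actives have a fitted effect of over 30% in size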
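50 nM RECQ1T1 preincubated 15 min with compound in Tris pH 8.0 buffer with MgCl2, DTT, Tween-20 and 2.5 ug/ml poly(dI-dC); started with 200 nM TAMRA/BHQ-2 forked duplex and 2 mM ATP. Unwinding read as fluorescence (525/598 nm), two reads 2 h apart.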
TDP1 inh = blocks human tyrosyl-DNA phosphodiesterase 1. Q9NUW8. recombinant TDP1, AlphaScreen DNA substrate cleavage. Potency, µM (doses to about 130 µM), for the others: at the highest dose activity change, negative = inhibition, hits mostly inhibitors. actives 0.28% (n = 350,000); further: nearly all actives have a fitted effect of over 40% in size
Target sequence (Q9NUW8 whole entry, looked up): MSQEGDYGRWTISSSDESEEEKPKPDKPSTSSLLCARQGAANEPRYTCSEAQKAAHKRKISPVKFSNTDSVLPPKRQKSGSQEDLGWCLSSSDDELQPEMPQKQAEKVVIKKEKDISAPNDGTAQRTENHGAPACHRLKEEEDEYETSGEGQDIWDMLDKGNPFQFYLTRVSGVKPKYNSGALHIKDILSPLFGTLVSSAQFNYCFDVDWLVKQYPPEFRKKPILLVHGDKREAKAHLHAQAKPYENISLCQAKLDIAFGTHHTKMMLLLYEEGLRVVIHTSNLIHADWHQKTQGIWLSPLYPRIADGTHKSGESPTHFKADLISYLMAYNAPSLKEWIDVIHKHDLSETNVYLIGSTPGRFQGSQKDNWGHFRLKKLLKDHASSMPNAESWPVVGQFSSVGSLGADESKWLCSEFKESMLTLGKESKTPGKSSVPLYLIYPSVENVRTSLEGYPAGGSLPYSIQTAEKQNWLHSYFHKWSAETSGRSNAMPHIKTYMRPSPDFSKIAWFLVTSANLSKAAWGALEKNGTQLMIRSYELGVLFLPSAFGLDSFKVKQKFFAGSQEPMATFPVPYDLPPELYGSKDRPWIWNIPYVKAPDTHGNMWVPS
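AlphaScreen read-out: signal falls as enzyme removes the 3' tyrosine-FITC from a 5'-biotinylated DNA oligo (15 nM, 5 min, RT). Enzyme was E. coli-made recombinant Tdp1 at 1 nM, exposed to compound for 15 min beforehand; beads 10 ug/ml, 10 min.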
Starred values were filed as active, the others as inactive; i = inactive; u = inconclusive; x = not tested or not shown; ! = not active in a repeat; [ ] = dose if it differs, or a comment. The list is not random: actives were taken first. Their share in the collection is about 0.92%. The call rests on the fitted dose curve; in most records, active means well fitted curve in the direction sought with a large enough effect; inconclusive means small, poorly fitted or top-dose-only effect, or another doubt; inactive means no such curve, though single readings can be large; an effect the other way counts as inactive or inconclusive. Unless noted, on the % scale 0 is the no-effect control and ±100 the full control effect; potency means the concentration at half of the fitted maximal effect.

SMILES	BLM inh	FEN1 inhibitor	APE1 inh	RECQ1 inh	TDP1 inh
ClP(Cl)(Cl)(Cl)Cl	x	x	2%	-3%	x
O=c1[nH]c(=S)[nH]c(O)c1N=Nc1ccc(S(=O)(=O)N2CCOCC2)cc1	-18%	-4%	u	i	20µM*
O=C1C(Cl)=C(Cl)C(=O)C(Cl)=C1Cl	-11%	x	40µM*	u	x
CCCCOC(=O)c1ccccc1C(=O)OCc1ccccc1	x	-26%	37%	-1%	40µM*!
OC[C@@H](O)[C@H]1O[C@@H]2O[C@H](C(Cl)(Cl)Cl)O[C@@H]2[C@H]1O	x	x	-6%	x	x
O=C1C(I)=CC(=C(c2cc(I)c(O)c(I)c2)c2ccccc2C(=O)O)C=C1I	16µM*	x	u	x	x
CNc1ccc(C(=O)CC(O)CCC(C)C2OC(=O)CC(O)CC(=O)CC(O)CC(O)CC(O)CC(O)CC3(O)CC(O)C(C(=O)OC)C(CC(O[C@@H]4O[C@H](C)[C@@H](O)[C@H](N)[C@@H]4O)/C=C/C=C/C=C/C=C/C=C/C=C/C=C/C2C)O3)cc1 (stereo partly specified)	x	x	3%	x	x
CN[C@H]1C[C@@H](N)[C@H](O)[C@@H](O[C@@H]2O[C@H](CO)[C@H](O)[C@@H]3OC4(O[C@H]23)O[C@H](C(N)CO)[C@H](O)[C@H](O)[C@H]4O)[C@@H]1O (stereo partly specified)	x	x	1%	x	x
CN[C@H]1C[C@H]2O[C@@](C)([C@H]1OC)n1c3ccccc3c3c4c(c5c6ccccc6n2c5c31)C(=O)NC4	-8%	x	u	28µM*	9%
CCCCCCCC/C=C\CCCCCCCC(=O)OC[C@@H](COP(O)(O)=S)OC	u	x	u	25µM*	x
CC1(C)CC(=O)C2=C(C1)OC(N)=C([N+](=O)[O-])C2c1ccc(C#N)s1 (stereo unspecified)	-2%	-5%	u	28µM*	-6%
CC1=C(O)C(=O)C=C2C1=CC=C1C2(C)CCC2(C)C3CC(C)(C(=O)O)CCC3(C)CCC12C (stereo unspecified)	x	40µM*	x	x	x
Cc1ccc(-c2nc3c(=O)n(C)c(=O)nc-3n(C)n2)cc1	x	-17%	x	x	3%
Cc1c(O)c(O)cc2c1CC=C1[C@]3(C)CC[C@]4(C)CC[C@@](C)(C(=O)O)CC4[C@]3(C)CC[C@]12C (stereo partly specified)	-4%	x	1%	1%	13%[56.1 µM]
NC1CCCC[C@H]1N (stereo partly specified)	-5%	x	-3%	-8%	8%
CCCCCCCCOC(=O)c1ccccc1C(=O)OCCCCCCCC	1%	x	4%	5%	2%
CN(C)c1ccc(N)cc1	x	x	-1%	-13%	26%
CCC12CCN(CCc3ccc([N+](=O)[O-])cc3)CC1Oc1c(O)cccc12 (stereo unspecified)	x	x	-1%	x	x
CC[C@H](C)[C@H]1O[C@]2(C=C[C@@H]1C)C[C@@H]1C[C@@H](C/C=C(\C)[C@@H](O[C@H]3C[C@H](OC)[C@@H](O[C@H]4C[C@H](OC)[C@@H](O)[C@H](C)O4)[C@H](C)O3)[C@@H](C)/C=C/C=C3\CO[C@@H]4[C@H](O)C(C)=C[C@@H](C(=O)O1)[C@]34O)O2	x	x	4%	x	x
O=[N+]([O-])c1cc(-c2ccc([As](=O)(O)O)cc2)ccc1[As](=O)(O)O	-4%	x	u	-4%	35µM*
COC(=O)C1(O)CC2OC1(C)n1c3ccccc3c3c4c(c5c6ccccc6n2c5c31)C(=O)NC4 (stereo unspecified)	3%[12.4 µM]	x	-6%[12.4 µM]	-5%[11.5 µM]	7%[21 µM]
CCN1C[C@]2(COC)[C@H](O)C[C@H](OC)[C@@]34[C@@H]5C[C@@]6(O)[C@H](OC(=O)c7ccccc7)[C@@H]5[C@@](OC(C)=O)([C@@H]([C@H](OC)[C@H]23)[C@@H]14)[C@@H](O)[C@@H]6OC	x	x	3%	x	x
Cn1ncnc2c(=O)n(C)c(=O)nc1-2	1.1µM*	13%	u	u	6%
N.N.N.N.N.N.N.N.N.N.N.N.N.N.O.O.[Cl-].[Cl-].[Cl-].[Cl-].[Cl-].[Cl-].[Ru].[Ru].[Ru]	x	x	9%	14µM*	15%[56.1 µM]
